Data on 5 compounds can be found in PubChem BioAssay.

What is called inhibition is the drop in the measured response relative to a control, in per cent.

Assay [1] can be described thus: stimulators of nuclear beta-catenin in C2C12, primary screen, imaging, WNT3A-conditioned medium, mouse C2C12, NPC library (AID 1117326; in the data active = nuclear beta-catenin stimulation mostly above about 4.2%, no sharp cut-off; inactive = mostly below about 10%). As to conditions: stronger effect = higher value.
A short description of assay [2]: stimulators of insulin release from INS-1E, primary screen, cell-based, 5 mM glucose, NPC library (AID 1117329;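 active = compound raises insulin release from rat beta cells at 5 mM glucose, no numeric limit stated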). As to conditions: rat INS-1E insulin secretion, at 10 µM, stronger effect = higher value.
Assay [3] is described as follows: growth inhibition of GSK3B-pretreated HCT116 cells – cell-based, CellTiter-Glo, 0.2 to 20 µM (AID 1117336;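 active = compounds lowering colon cancer cell viability after pretreatment blocking the GSK3B kinase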). As to conditions: HCT116 viability after GSK3B inhibitor, at 20 µM, stronger effect = higher value.
Assay [4] can be described thus: inhibition of endothelial tube formation, primary screen, imaging, VEGF stimulated, CD31 staining, tube area, NPC library (AID 1117340;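 active = compound that reduces growth-factor-driven endothelial tube area in a mixed cell culture, no cutoff stated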). As to conditions: VEGF-stimulated ADSC/ECFC co-culture, at 10 µM, stronger effect = higher value.
A short description of assay [5]: glucagon-like peptide 1 release enhancers, primary assay, NCI-H716 cell line, NPC library (AID 1117341;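 active = compound raises GLP1 secretion from the human gut endocrine cells, with no numeric limit stated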). The following applies: NCI-H716 cells, at 10 µM, stronger effect = higher value.
Assay [6] can be described thus: HCT116 colon cancer cell growth inhibition, primary screen, CellTiter-Glo luminescence, NPC library (AID 1117342). The following applies: at 20 µM (top of the series).
Assay [7] in a line: CellTiter-Glo luminescent readout of SW480 viability loss, NPC library primary (AID 1117343;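 active = compounds that lower viability of the colon cancer cells in the luminescence readout, with no numeric limit stated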). The following applies: CellTiter-Glo luminescence; at 20 µM (top of the series). (In general: In ATP-based viability assays light output follows the ATP content of the culture.)
Assay [8] is described as follows: decreased DLD-1 cellular survival, CellTiter-Glo luminescent readout, NPC compound collection, primary HTS (AID 1117346;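 active = compounds that lower survival of DLD-1 colon cancer cells in the luminescence readout, no cutoff given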). As to conditions: DLD-1 viability, CellTiter-Glo luminescence; at 20 µM (top of the series).
The target in assay [9] is 6-phosphogluconate dehydrogenase, decarboxylating (Homo sapiens) (UniProt P52209). As to the kind of experiment: 6PGD enzyme inhibitors, primary screen, biochemical, human, recombinant enzyme, NADPH absorbance (AID 1159550;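 active = at least 20% inhibition of 6-phosphogluconate dehydrogenase activity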). The following applies: recombinant 6PGD, NADPH absorbance 341 nm; at 10 µM; stronger effect = higher value.
Chain of 6-phosphogluconate dehydrogenase, decarboxylating (Homo sapiens) (P52209 whole entry, looked up): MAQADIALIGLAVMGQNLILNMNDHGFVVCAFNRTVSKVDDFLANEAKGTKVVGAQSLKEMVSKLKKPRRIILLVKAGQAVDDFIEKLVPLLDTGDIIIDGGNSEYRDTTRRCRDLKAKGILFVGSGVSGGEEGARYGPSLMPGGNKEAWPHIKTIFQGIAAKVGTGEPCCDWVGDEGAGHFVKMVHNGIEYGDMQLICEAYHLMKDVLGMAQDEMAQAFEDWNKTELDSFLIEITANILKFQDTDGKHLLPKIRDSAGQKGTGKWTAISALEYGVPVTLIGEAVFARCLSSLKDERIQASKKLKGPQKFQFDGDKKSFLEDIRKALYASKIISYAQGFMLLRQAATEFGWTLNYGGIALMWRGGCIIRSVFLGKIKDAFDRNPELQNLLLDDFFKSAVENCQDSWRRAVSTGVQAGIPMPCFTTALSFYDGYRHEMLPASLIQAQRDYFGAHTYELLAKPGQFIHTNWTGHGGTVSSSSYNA
The nature of assay [10]: sensitizers of A549 cells to miR-34 induction, primary screen, imaging, A549 dox-inducible miR-34, nuclei and caspase counts (AID 1347080;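 active = compounds whose cell count with miR-34 switched on is under 0.7 times the count with it off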). As to conditions: A549 miR-34 inducible, Hoechst nuclei count, 48 h.
Assay [11] concerns the target NAD(+) hydrolase SARM1 (Homo sapiens) (UniProt Q6SZW1). Nature of the assay: SARM1 TIR NADase inhibitors, cell lysate, NAD-Glo luminescence (AID 1508614;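 active = compound whose remaining NAD level is above about 45 nM, limit read from the data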;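 also: higher remaining NAD means stronger inhibition of SARM1 NADase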). As to conditions: SAM-TIR HEK293T lysate NADase, at 1 µM, stronger effect = higher value.
Assay [12] has as its target Mitogen-activated protein kinase 7 (Homo sapiens) (UniProt Q13164). As to the kind of experiment: ERK5 transactivation activators in reporter cells, primary screen, cell-based, HTS (AID 1508626;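 active = luciferase signal above three times the same-plate solvent-only control wells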;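 also: luciferase driven by Gal4-ERK5 fusion binding five Gal4 sites before minimal TATA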). As to conditions: HeLa Gal4-ERK5 transactivation, 18 h, at 5 µM, stronger effect = higher value.
Assay [13] can be described thus: modulation of C. elegans fzo-1 (AID 1259413; call rule not given here;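 also: fzo-1 mutant C. elegans worms in liquid wells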). As to conditions: C. elegans fzo-1 modulator screen, mean read-out; stronger effect = higher value.
A short description of assay [14]: differential killing of epithelial or mesenchymal cells, primary screen, imaging, PC-3E GFP, TEM4-18 mCherry, co-culture (AID 1345086;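 active = compounds killing one labelled cell type while sparing the other, by normalised counts and ratio limits, not self-fluorescent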;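 also: cells exposed to compound for 72 h before imaging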;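 as to red/green cell ratio (normalised): normalised mesenchymal count divided by normalised epithelial count so high means epithelial killing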). As to conditions: imaging cell counts, at 1 µM.
Assay [15] can be described thus: survival rescue of mitochondrial mutant cells in low glucose, primary screen, MELAS cybrids, Rieske KO mouse fibroblasts, CellTiter-Glo (AID 1508586;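 active = mean z-score across replicates of 1.96 or higher in either the MELAS or the Rieske mutant cell line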;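 also: z relative to plate mean and SD of compound and empty wells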).
The nature of assay [16]: ICB984 medulloblastoma cell growth inhibition, synergistic combos for chromothripsis tumors, cisplatin or BGB combos (AID 1671451; call rule not given here;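 also: cells exposed for 96 hours before readout; 0% = vehicle DMSO and 100% = killing by high DMSO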). As to conditions: ICB984 medulloblastoma cells, drug combinations, stronger effect = higher value.
In the next assay the test system is F380Y. Nature of the assay: modulators of BK channel variants, profiling panel, selectivity assay, cell-based, U2OS BacMam, thallium flux, beta subunits (AID 1259406;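 active = thallium flux through the channel raised or lowered by more than 3 SD from vehicle-only wells, actives on both sides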;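 also: initial slope of Thallos dye fluorescence rise after thallium is added; log ratio against the mean of 0.3% DMSO vehicle wells on the same plate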). The following applies: at 30 µM.
The test system of the next assay is F380Y/beta1. The assay is described as above. As to conditions: at 30 µM.
A further assay has as its system F380Y/beta2Delta. The description is as above. The following applies: at 30 µM.

Molecules are shown by their SMILES. Values joined by “and” are separate entries in the source; they are usually repeats but may differ in a detail not shown here. Equal entries are not always repeated. Active and inactive are the calls of the source.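 The calls were made as follows, unless noted: active = compounds that lower survival of HCT116 colon cancer cells in the luminescence readout, no numeric limit stated; inactive = the rest.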

Chain of NAD(+) hydrolase SARM1 (Homo sapiens) (Q6SZW1 whole entry, looked up, the tested form may be a part): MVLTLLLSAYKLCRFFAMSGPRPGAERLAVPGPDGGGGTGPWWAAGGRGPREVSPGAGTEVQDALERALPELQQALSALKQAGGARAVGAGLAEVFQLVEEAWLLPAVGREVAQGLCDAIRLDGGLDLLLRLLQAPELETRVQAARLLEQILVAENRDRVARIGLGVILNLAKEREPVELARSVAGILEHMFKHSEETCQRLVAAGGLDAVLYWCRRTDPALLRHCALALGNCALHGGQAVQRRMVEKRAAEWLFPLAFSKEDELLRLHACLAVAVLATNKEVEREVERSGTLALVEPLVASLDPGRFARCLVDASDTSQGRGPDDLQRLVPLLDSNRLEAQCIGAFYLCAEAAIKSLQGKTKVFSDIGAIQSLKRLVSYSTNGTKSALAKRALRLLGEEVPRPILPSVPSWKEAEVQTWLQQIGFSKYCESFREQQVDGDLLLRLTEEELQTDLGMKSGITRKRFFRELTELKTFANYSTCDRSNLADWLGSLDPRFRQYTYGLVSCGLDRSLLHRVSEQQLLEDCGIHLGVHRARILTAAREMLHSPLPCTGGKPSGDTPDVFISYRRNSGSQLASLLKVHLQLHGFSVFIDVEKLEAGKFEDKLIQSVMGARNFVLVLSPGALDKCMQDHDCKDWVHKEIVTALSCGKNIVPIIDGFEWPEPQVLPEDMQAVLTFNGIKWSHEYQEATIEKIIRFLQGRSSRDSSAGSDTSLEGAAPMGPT
Chain of Mitogen-activated protein kinase 7 (Homo sapiens) (Q13164 whole entry, looked up, the tested form may be a part): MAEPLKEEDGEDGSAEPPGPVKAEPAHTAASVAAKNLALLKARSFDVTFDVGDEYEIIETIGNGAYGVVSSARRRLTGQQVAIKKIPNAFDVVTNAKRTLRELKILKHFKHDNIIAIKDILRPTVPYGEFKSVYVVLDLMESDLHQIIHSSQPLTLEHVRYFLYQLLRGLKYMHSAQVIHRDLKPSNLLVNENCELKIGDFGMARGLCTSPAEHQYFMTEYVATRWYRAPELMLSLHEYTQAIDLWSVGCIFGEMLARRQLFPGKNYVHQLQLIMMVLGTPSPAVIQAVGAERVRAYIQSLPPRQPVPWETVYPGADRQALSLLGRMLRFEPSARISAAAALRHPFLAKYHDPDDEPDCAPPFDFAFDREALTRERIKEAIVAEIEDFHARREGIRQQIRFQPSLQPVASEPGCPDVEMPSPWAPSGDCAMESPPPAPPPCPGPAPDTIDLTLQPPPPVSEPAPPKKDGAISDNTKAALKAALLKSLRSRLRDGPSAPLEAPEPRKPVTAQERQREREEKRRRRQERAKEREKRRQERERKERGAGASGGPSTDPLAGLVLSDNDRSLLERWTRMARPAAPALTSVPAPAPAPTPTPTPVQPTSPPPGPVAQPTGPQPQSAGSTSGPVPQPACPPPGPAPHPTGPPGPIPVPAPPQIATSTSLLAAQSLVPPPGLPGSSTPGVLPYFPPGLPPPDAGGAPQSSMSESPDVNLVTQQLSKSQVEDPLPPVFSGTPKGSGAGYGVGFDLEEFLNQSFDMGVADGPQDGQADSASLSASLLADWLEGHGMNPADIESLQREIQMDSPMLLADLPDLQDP

For the compound `CC[C@H]1CN2CCc3cc(OC)c(OC)cc3[C@@H]2C[C@@H]1C[C@H]1NCCc2cc(OC)c(OC)cc21`, the nuclear beta-catenin stimulation was 12.4% (inactive) in assay [1] (at 10 µM) and 9.1% in assay [1] (stimulation, at 2 µM). The insulin secretion stimulation in assay [2] is 13.4% (inactive). Also, the viability decrease in assay [3] is 82.1% (active). In addition, the tube area decrease in assay [4] is 110% (active). Also, the GLP1 secretion stimulation in assay [5] is 2.4% (inactive). Moreover, in assay [6], the inhibition of viability was 84.8% (active). Moreover, the viability decrease (inhibition) in assay [7] was 115% (active); in [8] it was 97% (active). For the same compound, the inhibition in assay [9] was 6.15% (inactive). For the same compound, the fold change in [10] (stronger effect = lower value, cell number ratio, induced over uninduced) was 1.04 (inactive) and 0.853 (inactive); in [10] (measured here: relative caspase fold change +Dox/-Dox), 1.32 and 1.38. For the same compound, the cell count in assay [10] (measured here: total cells with miR-34 induction, stronger effect = lower value) is 1340 and 1650; in assay [10] (measured here: total cells without miR-34 induction) it was 1300 and 1930. Also, the remaining NAD in [11] is 10 nM (inactive). In assay [12], the luciferase signal is 24 AU (inactive).
With `CC(CSC(=O)c1ccccc1)C(=O)N1C[C@@H](Sc2ccccc2)C[C@H]1C(=O)O` (stereo partly drawn), the nuclear beta-catenin stimulation is -1% (inactive) in assay [1] (at 10 µM) and -0.2% in [1] (stimulation, at 2 µM). In addition, the insulin secretion stimulation in assay [2] was 6.4% (inactive). In addition, in assay [3], the viability decrease is -18.3% (inactive). Besides, the tube area decrease in assay [4] is -27% (inactive). Moreover, the GLP1 secretion stimulation in assay [5] is -4% (inactive). The inhibition of viability in assay [6] is 6.5% (inactive). In addition, the viability decrease (inhibition) was 47.6% (inactive) in assay [7] and 27.7% (inactive) in assay [8].
Consider `Nc1nc2c(ncn2COCCO)c(=O)[nH]1`, for which the nuclear beta-catenin stimulation in [1] (at 10 µM) was 3% (inactive); in [1] (stimulation, at 2 µM) it was -1%. For the same compound, the insulin secretion stimulation in [2] was 0.5% (inactive). In assay [3], the viability decrease was -0.3% (inactive). In addition, in [4], the tube area decrease was 8.6% (inactive). In addition, the GLP1 secretion stimulation in assay [5] is -0.5% (inactive). The inhibition of viability in assay [6] was -3.47% (inactive). In addition, the viability decrease (inhibition) is 23.2% (inactive) in [7] and -16.2% (inactive) in assay [8]. In addition, the inhibition in [9] was 18.2% (inactive); in [16] (BGB IC20 combo, at 0.005 µM), 14.3% and 0.139%; in [16] (BGB IC40 combo, at 0.005 µM), -30.6% and -19%; in assay [16] (BGB IC40 combo, at 0.05 µM), -33.3% and -34.4%; in [16] (at 0.5 µM) it was -25.4% (inactive) and -25.1% (inactive); in assay [16] (cisplatin combo, at 0.05 µM), -37% and -39.3%. Further, the inhibition in assay [16] (cisplatin combo, at 0.5 µM) is -27.7% and -16.9%; in assay [16] (cisplatin combo, at 5 µM) it was -26.2% and -27.5%; in assay [16] (measured here: 5 uM single agent, at 5 µM), -25.9% and 2.01%. Besides, the mean signal in assay [13] is 281 (inactive). Besides, the red/green cell ratio (normalised) in assay [14] (actives lie on both sides, counts scaled to control wells, 1 = unselective) was 1.25 (inactive). For the same compound, the normalised cell number in [14] (measured here: epithelial PC-3E GFP cell survival) is 1.01; in assay [14] (measured here: mesenchymal TEM4-18 mCherry cell survival), 1.26. Also, the z-score in [15] (MELAS cybrid survival, CellTiter-Glo 48 h, stronger effect = higher value) was -0.252 (inactive) and -0.378 (inactive) and 0.479; in assay [15] (Rieske KO mouse fibroblast survival, CellTiter-Glo 72 h), 0.554 and 0.269 and 2.37. Further, the remaining NAD in assay [11] is 10 nM (inactive). In [12], the luciferase signal is 40 AU (inactive). Moreover, the log fold change Tl+ flux in the assay on F380Y was 0.00551 (inactive); in the assay with F380Y/beta1, -0.0568 (inactive); in the assay with F380Y/beta2Delta it was 0.0127 (inactive).
As to `C=CCNCCCCCC[N+](C)(C)C`, the nuclear beta-catenin stimulation is -1.4% (inactive) in [1] (at 10 µM) and 0.4% in [1] (stimulation, at 2 µM). Moreover, in [2], the insulin secretion stimulation is -0.9% (inactive). For the same compound, in assay [3], the viability decrease was -5.7% (inactive). In addition, in [4], the tube area decrease was -1.9% (inactive). Moreover, the GLP1 secretion stimulation in [5] is -0.6% (inactive). Further, in assay [6], the inhibition of viability was -3.1% (inactive). For the same compound, the viability decrease (inhibition) in assay [7] and in assay [8] was -2.3% (inactive) each time.
For `Cc1coc2ccccc2c1=O`, the nuclear beta-catenin stimulation in assay [1] (at 10 µM) is 1.5% (inactive); in assay [1] (stimulation, at 2 µM) it was 2.3%. Besides, in [2], the insulin secretion stimulation is -2.4% (inactive). Moreover, the viability decrease in assay [3] was 2.8% (inactive). Besides, the tube area decrease in assay [4] was 13.7% (inactive). In addition, the GLP1 secretion stimulation in [5] was 3.1% (inactive). For the same compound, the inhibition of viability in assay [6] is -12.2% (inactive). Moreover, the viability decrease (inhibition) was 24.7% (inactive) in assay [7] and -7.5% (inactive) in assay [8]. The inhibition in [9] was 1.24% (inactive).
